{"source": "PubChem BioAssay (Tox21)", "note": "Records with an inconclusive call do not appear. Entries that show only a call come without a potency. Calls of active or inactive are those of the source. Calls follow the shape of the dose curve; as a rule, active = well fitted cell-killing curve with a large enough effect in the repeat runs; inconclusive = weak or mixed curves, or effect the other way; inactive = no such curve, though single readings can be large or run the other way. Potency is read from the fitted curve at half-maximal effect."}
{"test": "qHTS assay for identifying genotoxic compounds that show differential cytotoxicity against isogenic chicken DT40 cell lines with known DNA damage response pathways - Rev3 mutant cell line (AID 743014); also: nearly all actives have a fitted effect of over 55% in size", "conditions": "chicken DT40 Rev3-/- viability, CellTiter-Glo, 40 h; series mostly up to 68.4 µM", "description": "National Center for Advancing Translational Sciences [NCATS]\nNIH Chemical Genomics Center [NCGC]\nU.S. Environmental Protection Agency [EPA]\nNational Institutes of Environmental Health Sciences [NIEHS]\nNational Toxicology Program [NTP]\nU.S. Food and Drug Administration [FDA]\nDNA repair pathways play a critical role in cellular homeostasis by repairing DNA damage induced by endogenous processes and xenobiotics. Isogenic chicken DT40 cell lines deficient in different DNA repair pathways can be used to identify genotoxic compounds and aid in characterizing the nature of the DNA damage induced. Two DNA repair-deficient cell lines with disrupted genes, Rad54/Ku70 or Rev3, were used to screen the Tox21 10K compound library. Possible genotoxicity was based on the presence of a significant increase in cytotoxicity in one or more of the DNA repair-deficient cell lines compared to that observed in the parental DNA repair-proficient cell line. CellTiter Glo viability assay (Promega, Madison, WI) was used to measure cell viability in these cells after compound treatment. This assay includes the data from the Rev3 mutant cell line.\nTox21 Assay Protocol Summary:\n300 DT40 mutant cells in 5 uL/well were dispensed into white, solid-bottom 1536-well plates using a Multidrop Combi (ThermoFisher Scientific, Waltham, MA) dispenser. After the assay plates were incubated at 37 C/5% CO2 for approximately 0.5 hour, 23 nL of compounds dissolved in DMSO, positive controls or DMSO only was transferred into the assay plate by a pintool work station (Kalypsys, San Diego, CA). The assay plates were incubated at 37 C/5% CO2 for 40 hours. After 5 uL per well of CellTiter-Glo reagent was added into each well of the assay plates, the plates were incubated for 30 min at room temperature and the luminescence intensity of the plates was measured using a ViewLux (PerkinElmer, Shelton, CT) plate reader."}
{"smiles": "CC1OC1C1CCC2(C)OC2C1", "note": "(stereo not given)", "Potency": "inactive"}
{"smiles": "CC(C#N)(CCC(=O)O)N=NC(C)(C#N)CCC(=O)O", "note": "(stereo not given)", "Potency": "inactive"}
{"smiles": "CCN(Cc1ccccc1)c1ccccc1", "Potency": "inactive"}
{"smiles": "CCCCCCCCCC[N+](C)(C)[O-]", "Potency": "13.7 µM (active)"}
{"smiles": "CCCn1cc[n+](C)c1C", "Potency": "inactive"}
{"smiles": "CC(C)(C#N)Nc1nc(Cl)nc(NC2CC2)n1", "Potency": "inactive"}
{"smiles": "O=S(=O)(O)c1cccc2c(S(=O)(=O)O)cccc12", "Potency": "inactive"}
{"smiles": "CCCCc1nc(Cl)c(CO)n1Cc1ccc(-c2ccccc2-c2nn[nH]n2)cc1", "Potency": "inactive"}
{"smiles": "CCCCCCCCCCCCSC", "Potency": "61.1 µM (active)"}
{"smiles": "CC[N+](CC)(CC(=O)Nc1c(C)cccc1C)Cc1ccccc1", "note": "(tested in a mixture with another compound)", "Potency": "16 µM (active)"}
{"smiles": "C=CCOCC(O)CO", "note": "(stereo not given)", "Potency": "inactive"}
{"smiles": "CC[N+](C)(CC)CCOC(=O)C1c2ccccc2Oc2ccccc21", "Potency": "inactive"}
{"smiles": "CC1CCC(CO)CC1", "note": "(stereo not given)", "Potency": "inactive"}
{"smiles": "CC/C=C\\CCOC(C)OCC", "note": "(stereo not given)", "Potency": "inactive"}
{"smiles": "CCOC(=O)CCC(=O)OCC", "Potency": "68.5 µM (active)"}
{"smiles": "O=C1CCCCCCCCCCCCCCO1", "Potency": "inactive"}
{"smiles": "C[C@@H]1CCC[C@H](C)N1", "Potency": "inactive"}
{"smiles": "C=C[Si](OC(C)=O)(OC(C)=O)OC(C)=O", "Potency": "61.1 µM (active)"}
{"smiles": "NS(=O)(=O)Cc1noc2ccccc12", "Potency": "inactive"}
{"smiles": "CO[C@@]1(NC(=O)C(C(=O)O)c2ccc(O)cc2)C(=O)N2C(C(=O)O)=C(CSc3nnnn3C)CO[C@@H]21", "note": "(stereo not given in full)", "Potency": "inactive"}
{"smiles": "CC(C)c1ccc2ncccc2c1", "Potency": "inactive"}
{"smiles": "CC1(C)[C@@H]2CC[C@@]1(C)[C@H](O)C2", "Potency": "inactive"}
{"smiles": "CCCC[N+](C)(CCCC)CCCC", "Potency": "inactive"}
{"smiles": "CCCc1ncc(C[n+]2ccccc2C)c(N)n1", "Potency": "inactive"}
{"smiles": "Cc1ccnc(NS(=O)(=O)c2ccc(N)cc2)n1", "Potency": "inactive"}
{"smiles": "Cc1ccccc1N=C(N)N=C(N)N", "Potency": "inactive"}
{"smiles": "CN(C)C(=O)Oc1cccc([N+](C)(C)C)c1", "Potency": "inactive"}
{"smiles": "NC(CCC(=O)O)C(=O)O", "note": "(stereo not given)", "Potency": "inactive"}
{"smiles": "c1ccc2sc(SN3CCOCC3)nc2c1", "Potency": "inactive"}
{"smiles": "CCOc1ccc2nc(S(N)(=O)=O)sc2c1", "Potency": "inactive"}
{"smiles": "NC(=O)N1c2ccccc2CC(=O)c2ccccc21", "Potency": "5.96 µM (active)"}
{"smiles": "C=C(C)C(=O)OCCOCCOCCOCCOC(=O)C(=C)C", "Potency": "inactive"}
{"smiles": "CN(C)C(=O)Oc1ccc[n+](C)c1", "Potency": "inactive"}
{"smiles": "CC(CC=O)CC(C)(C)C", "note": "(stereo not given)", "Potency": "inactive"}
{"smiles": "CC(C)COC(=O)c1ccc(N)cc1", "Potency": "inactive"}
{"smiles": "NCCCC(N)(C(=O)O)C(F)F", "note": "(stereo not given)", "Potency": "inactive"}
{"smiles": "CNCCO", "Potency": "inactive"}
{"smiles": "CCOC(=O)OC(C)OC1=C(C(=O)Nc2ccccn2)N(C)S(=O)(=O)c2ccccc21", "note": "(stereo not given)", "Potency": "1.5 µM (active)"}
{"smiles": "O=C(O)CCSCCC(=O)O", "Potency": "inactive"}
{"smiles": "CC(C)(C)OC(=O)c1cccc(N)c1", "Potency": "inactive"}
